The full list was thinned out, with hits kept by preference.
KDM5B inhibitor – Primary screen for KDM5B Histone Demethylases FDH-coupled qHTS. 220,000 compounds, 2.6% hits. AID 1347165, 2019. Potency, µM (top dose mostly 57.7 µM), hits mostly inhibitors. KDM5B demethylase, FDH-coupled NADH fluorescence (FDH is formaldehyde dehydrogenase); active = well fitted inhibition curve with a large enough effect; note: nearly all actives have a fitted effect of over 70% in size
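qHTS format, multiple compound concentrations. Buffer 50 mM HEPES pH 7.5/0.01% Tween-20; 200 nM KDM5BΔAP final; 10 min compound preincubation; substrate-mix levels 12.5 µM peptide, 25 µM α-KG, 0.25 mM NAD⁺; 30 min RT; ΔRFU.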
Large screens that a line does not name were inactive.

O=c1cc(N2CCOCC2)oc2c(NC3CCOCC3)nccc12	KDM5B inhibitor 35.5µM
Cc1cccc(NC(=O)N2CCC(C(=O)c3ccc(F)cc3)CC2)c1	none
CC(=O)Nc1nc2c(C)cc(NC(=O)Nc3ccccc3)cc2s1	none
O=C(Cc1c[nH]c2ccccc12)Nc1ccccc1Cl	none
CCNC(=O)c1cccnc1OC1CCN(C(=O)c2ccccc2)C1 (centres undefined)	none
COCCNC(=O)c1ccc(CC2CCN(C(=O)CN3CCCCCC3)CC2)cc1	none
Cc1cc(NC(=O)C(=O)c2c[nH]c3ccccc23)no1	none
CCNC(=O)c1cccnc1OC1CCN(Cc2ccccn2)C1 (centres undefined)	KDM5B inhibitor 20µM
O=C(Nc1ccc(C(=O)N2CCCCC2)cc1)Nc1cccc(Cl)c1	none
Cc1ccc2oc(-c3cccc(NC(=O)c4cccs4)c3C)nc2c1	none
Cc1ccc(-c2ncc(CCNC(=O)c3ccccc3)[nH]2)cc1	none
C[S+](=O)([O-])c1ccc(-c2cc(C(=O)NCc3cccnc3)nn3cccc23)cc1	none
CN(C)CCNC(=O)c1cc2cn(C3CC3)cc2s1	KDM5B inhibitor 13µM
COC(=O)c1ccccc1NS(=O)(=O)c1cc2c(cc1C)N(C)CCO2	none
Cc1ccc(-c2nc(CN3CCCC3c3ccsc3)co2)c(C)c1 (centres undefined)	none
CC(C)c1ccc(-c2nc(C3CC(=O)N(c4ccc(F)cc4)C3)no2)cc1 (centres undefined)	none
C[S+](=O)([O-])Nc1cccc(Nc2cnc3ccc(-c4ccc(F)cc4)nn23)c1	none
Cc1ccc(CN(C)C(=O)Cc2n[nH]c(=O)c3ccccc23)c(C)c1	none
COc1ccc(C(=O)NC(C)c2nncn2C)cc1OC1CCN(C(C)=O)CC1 (centres undefined)	none
Cc1noc(C)c1-c1cc2c(cc(-c3ccccc3)n2C)c(N(C)C)n1	none
COc1ccc(-c2cc(C[C@@H]3CC[C@H](O)[C@@H](CNCc4ccccc4OC)O3)no2)cc1	none
Cc1cc(=O)n(CC(=O)Nc2ccc(Br)cc2F)c(N2CCC(C)CC2)n1	none
N#Cc1cccc(CN[C@H]2[C@H](O)[C@H](O)C[C@@H]2c2ccc(C(F)(F)F)nc2)c1	none
Cc1ccccc1OCC(=O)OCC(=O)Nc1ccc(Cl)cn1	none
CC(=O)Nc1ccc(CC(=O)N2CCC3(CCC(=O)N(Cc4ccccc4)CC3)CC2)cc1	none
COc1ccc(CN2CCCC3(CC(c4ccccn4)=NO3)C2)cc1 (centres undefined)	none
COCCCn1c(C)cc(C(=O)Cn2cnc3c2c(=O)n(C)c(=O)n3C)c1C	none
COc1cc(F)ccc1-c1ccnc2nc(Cc3ccc(F)cc3)nn12	KDM5B inhibitor 28µM
CN(C)Cc1nnc(C2CCCN(C(=O)CN(C)c3ccccc3)C2)n1C (centres undefined)	none
O=S(Cc1ccc(F)cc1)Cc1ccc(Cl)cc1 (centres undefined)	none
Cn1c(CNC(=O)c2cccc(C3CCNC3)c2)nc2ccccc21 (centres undefined)	none
CCN(CC(=O)NC)S(=O)(=O)N1CCCCCC1	none
COCCn1cnc2ccc(-c3ccccc3C)nc2c1=O	none
Cc1c(C(=O)OCCOc2ccc(Cl)cc2Cl)sc(=S)n1C	none
COc1ccc(COC(=O)C2=C(C)NC3=C(C(=O)CCC3)C2c2ccccc2C(F)(F)F)cc1 (centres undefined)	none
CN(C)c1cccc(C(=O)NCC2CCN(c3cc(-c4ccc(F)cc4)[nH]n3)CC2)c1	KDM5B inhibitor 20µM
Cc1cccc(NC(=O)N2CCc3c(c4cc(F)ccc4n3C)C2)c1	KDM5B inhibitor 31.6µM
COc1cccc(-c2cc3c(ccn3Cc3cccnc3)c(C3=CCOCC3)n2)c1OC	KDM5B inhibitor 28µM
N#Cc1ccc(CCC(=O)O)cc1	none
CCNC(=S)NCC12CC3CC(CC(C3)C1)C2	none
Cc1noc(C)c1S(=O)(=O)N1CCC(c2noc(-c3cccnc3)n2)C1 (centres undefined)	none
c1ccc(CN2CCNc3cc(Nc4ccc(N5CCOCC5)cc4)ncc3C2)cc1	none
CCOC(=O)N1CCC(COc2ccc3c(cnn3CC[S+](C)(=O)[O-])c2)CC1	none
COCCNC(=O)c1nc(-c2ccc(Cl)cc2)c2ccccn12	KDM5B inhibitor 35µM
O=C(Cn1ccn2nc3c(c2c1=O)CCCC3)Nc1ccc2c(c1)OCO2	none
COC(=O)C1C(C(=O)OC)C2(OC(c3ccccc3)=CC2=O)C12OC(c1ccccc1)=CC2=O (centres undefined)	none
O=C(NCc1ccccc1Cl)c1noc(-c2ccc(F)cc2)n1	none
CC(C)c1ccc(C(=O)NCCc2c[nH]c3ccccc23)cc1	none
COc1ncccc1-c1cc(C(=O)NCc2c(C)cc(C)[nH]c2=O)c2c(c1)N(C)CCO2	KDM5B inhibitor 35µM
